Assay outcomes from PubChem BioAssay.
HT1080NT lethal: qHTS for induction of synthetic lethality in tumor cells producing 2HG: qHTS for the HT-1080-NT fibrosarcoma cell line. Potency, µM (titrated, usually from 46.1 µM), for inactives: top-dose activity, negative = less viability, most hits filed as cytotoxic. hit rate 1.6% among 360,000. HT-1080-NT fibrosarcoma viability, CellTiter-Glo ATP luminescence, 48 h;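 also: NT is the 2HG producing partner of a matched IDH1 knockdown line; potency is read from the fitted curve at half-maximal effect; 0% = DMSO-treated cells and -100% = media-only wells without cells; nearly all actives have a fitted effect of over 55% in size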
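Fibrosarcoma NT cells, 750 per well in 5% FBS RPMI, were exposed to compound for 48 hours. Viability: CellTiter-Glo luminescence.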
Giardia killer: Small Molecules that selectively kill Giardia lamblia: qHTS; Giardia lamblia trophozoite viability; activity change, % at 7.66 µM, hits read low; hit rate 0.15% among 340,000; AID 540267, 2011; in the data active = activity change below about -80%; inconclusive = between about -30% and that limit;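 also: parasites exposed to compound for two days anaerobically before the ATP read; % is scaled to controls: 0 for no effect and ±100 for the full control effect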
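Media and compound were dispensed first, then trophozoites at 100 cells/well; plates sat 48 hrs at 37 deg C without oxygen before ATP luminescence reagent was added and read after 15-30 min at room temperature.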
HepG2 viability: qHTS for Inhibitors of TGF-b: Cytotox Counterscreen | HepG2 CAGA-GFP viability, ATP luminescence, 18 h | Potency, µM (highest dose often 46.1 µM), without a hit: top-dose activity change, negative = cytotoxicity, usual class: cytotoxic | hit rate 0.76% among 410,000 | AID 588856, 2011; also: potency is read from the fitted curve at half-maximal effect
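CellTiter-Glo luminescence gave cytotoxicity after 18 hours at 37 degrees C. The cells were HepG2 CAGA-GFP in 1% FBS DMEM, stimulated with 500 pg/mL TGF-beta after compound addition. %Activity was normalised to no-cell wells (complete cell-killing) and DMSO (no toxicity), and curves were fitted and classified.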
IL-1B inflam inh: qHTS for Inhibitors of Inflammasome Signaling: IL-1-beta AlphaLISA Primary Screen | THP-1 LPS/ATP IL-1B secretion, AlphaLISA, 16 h; active compounds read low | activity change, % at 57.5 µM | hit rate 4.7% among 360,000 | AID 743279, 2014; in the data active = activity change below about -50%; inconclusive = mostly about -30% to -49%; also: % is scaled to controls: 0 for no effect and ±100 for the full control effect
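Secreted IL-1B measured by AlphaLISA bead assay after 16 h compound exposure of THP-1 cells; compounds (final up to 57.5 uM) added 1 h before LPS (250 ng/mL) and ATP (1.25 mM) stimulation; lower signal means less secretion.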
HT1080 IDH1KD tx: qHTS for induction of synthetic lethality in tumor cells producing 2HG: qHTS for the HT-1080-IDH1KD cell line. hit rate 2% among 360,000. HT-1080 IDH1 knockdown viability, ATP luminescence, 48 h. Potency, µM (top dose mostly 46.1 µM), inactives show top-dose activity, negative = toxicity, most hits filed as cytotoxic. AID 686971, 2013;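 also: potency is read from the fitted curve at half-maximal effect; 0% = DMSO wells and -100% = cell-free medium wells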
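Knockdown cells (IDH1KD HT-1080) received compounds 2 h after plating at 750 cells/well and were kept 48 h at 37 °C in 5% FBS RPMI. A CellTiter-Glo luminescence read gave % activity for curve fitting.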
TGFb SMAD3 inh: qHTS for Inhibitors of TGF-b; HepG2 CAGA-GFP TGF-b/SMAD3 reporter, GFP fluorescence, 18 h; TGF-beta stimulated, 500 pg/mL final; Potency, µM (doses to about 46.1 µM), without a hit: at the highest dose activity, negative = inhibition, actives largely listed as inhibitors; hit rate 1.2% among 410,000; AID 588855, 2011; also: potency is read from the fitted curve at half-maximal effect; % is scaled to controls: 0 for no effect and ±100 for the full control effect; nearly all actives have a fitted effect of over 65% in size
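HEPG2 CAGA-GFP cells (1000/well, DMEM with 1% FBS) were pre-incubated 2 h at 37 degrees C, given compound by pin tool, then stimulated with TGF-beta at 500 pg/mL final for 18 h before per-cell GFP fluorescence imaging.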
Starred values were filed as active, the others as inactive; ? = inconclusive; / = no result given; [ ] = remark or other dose. Sampled rows, rich in hits. Any-hit rate of the full collection: about 6.5%. Unless noted, calls follow the shape of the dose curve; as a rule, active = well fitted curve in the direction sought with a large enough effect; inconclusive = small, poorly fitted or top-dose-only effect, or another doubt; inactive = no such curve, though single readings can be large; an effect the other way counts as inactive or inconclusive.

SMILES	HT1080NT lethal	Giardia killer	HepG2 viability	IL-1B inflam inh	HT1080 IDH1KD tx	TGFb SMAD3 inh
CCCCN(C(=O)c1cnc2n(c1=O)CCS2)c1ccccc1	-8%	-14	-3%	5	0%	2%
COc1cccc(/C=C/C(=O)c2ccc[nH]2)c1	-6%	-3	-5%	-93*	-4%	7%
Cc1cc(/C=N/n2cnnc2)c(C)n1-c1ccc(OCc2ccc(Cl)cc2Cl)cc1	23µM*	-3	-74%	-80*	-24%[9.24 µM]	8.9µM*
O=C(NCC1CCCO1)c1ccc(C(=O)NCC2CCCO2)cc1 (stereo not given)	16%	12	-1%	15	11%	7%
CN(C)S(=O)(=O)c1cccc(NC(=O)CSc2nc3c(cc2C#N)C(=O)CC(C)(C)C3)c1	?	32	-20%	-58*	?	?
Cc1ccc(C)c(NC(=S)NCCc2ccc(F)cc2)c1	-2%	-27	-36%	-67*	-1%	?
Cc1ccc(-c2cc(C(=O)N3CCc4ccccc4C3)[nH]n2)cc1C	4%	-27	-4%	18	-16%	12%
O=C(NNC(=O)C1CC1)c1cccc([N+](=O)[O-])c1	10%	6	8%	9	9%	-1%
Cn1c(=O)c2[nH]c(CCCCc3nc4ccccc4[nH]3)nc2n(C)c1=O	-2%	-12	3%	19	3%	13%
O=C(O)c1cccc(Nc2nc(-c3ccccc3)nc3ccccc23)c1	-14%	6	-6%	13	-15%	-29%
CC1CCN(S(=O)(=O)c2ccc3nc(Nc4ccc(C#N)cc4)ccc3c2)CC1	/	/	-31%	/	/	10µM*
c1ccc2c(c1)nc(Nc1ccc3c(c1)OCO3)c1nnnn12	-30%	14	-17%	-12	?	-2%
CC(=O)Nc1ccc(-c2csc(Nc3cc(C)ccn3)n2)cc1	?	-29	-42%	-104*	?	?
CCOC1=C2[C@H](c3ccc(CC)cc3)N(S(=O)(=O)c3ccc(C)cc3)C[C@H]2C(C#N)(C#N)C(C#N)(C#N)C1	-4%	/	-66%	-76*	-10%	?
Cc1ccc(S(=O)(=O)C=CS(=O)(=O)c2ccc(C)cc2)cc1	?	/	-112%	-17	?	?
CCN(CC)CCNC1=NCCn2c1cc1cc(OC)ccc12	?	4	-54%	-76*	?	3%
O=C(c1ccco1)N1CCN(C(c2coc3ccc(Cl)cc3c2=O)c2nnnn2C2CCCC2)CC1 (stereo not given)	7%	2	-13%	-14	12%	0%
CCCCCC(O)(CCCCC)C(=O)NNc1ccccc1	?	15	-2%	0	?	4%
C=CCn1c(SCC(=O)C23CC4CC(CC(C4)C2)C3)nc(O)cc1=O	2%	2	5%	16	-1%	-2%
COc1ccc(-c2c3c(=O)n(C)c(=O)n(C)c3cn2C2CCCCC2)cc1	7%	-2	-2%	-54*	1%	-13%
O=C(N/N=C/c1ccccn1)c1cc(-c2ccncc2)nc2ccccc12	9%	-15	11%	-24	14%	9%
Cc1cccc(Cn2cc3c(=O)n(Cc4cccc(F)c4)nc-3c3ccccc32)c1	-1%	18	6%	22	-4%	6%
COc1cccc(C(=O)Nc2ncc3c(n2)CC(c2ccc(OC)cc2OC)CC3=O)c1 (stereo not given)	7.9µM*	-1	-2%	17	7.9µM*	?
C=C(C)Cc1c(C)c(C#N)c2[nH]c3ccccc3n2c1=O	-13%	3	-18%	21	16µM*	-32%
CCOC(=O)C1=CC[C@@H](c2ccccc2)N(S(=O)(=O)c2ccc(C)cc2)[C@H]1c1ccc(C#N)cc1	-1%	/	-5%	38	3%	?
SMILES	HT1080NT lethal	Giardia killer	HepG2 viability	IL-1B inflam inh	HT1080 IDH1KD tx	TGFb SMAD3 inh
COc1ccc(OC)c(CN2C(=O)CSCC2(C)C(=O)Nc2c(C)cccc2C)c1 (stereo not given)	2%	/	/	-67*	3%	/
S=C(NCCc1ccccc1)NC1CC2CCC(C1)N2Cc1ccccc1 (stereo not given)	-15%	11	2%	-60*	-8%	-15%
COc1ccc(Nc2nc(S(=O)(=O)c3ccc(C)cc3)c(Cl)s2)cc1	23µM*	-10	-30%	-91*	23µM*	11µM*
Cc1cccc(N2C(=O)C(Cl)=C(Nc3c(C)n(C)n(-c4ccccc4)c3=O)C2=O)c1C	-6%	3	-8%	0	3%	-17%
O=C(Nc1nc2c(Cl)cccc2s1)c1ccc([N+](=O)[O-])o1	-4%	-101*	-2%	-11	1%	-12%
CC(=O)N1c2c(cc(Br)cc2S(=O)(=O)NCc2ccccc2)CC1C (stereo not given)	0%	-19	-8%	-5	-3%	3%
COc1ccc(S(=O)(=O)N(C)CC(=O)Nc2ccccc2OC)cc1	5%	5	-11%	-10	14%	-6%
COc1cc(-c2coc3c(C(=O)NCc4ccc(C(F)(F)F)cc4)cccc23)ccc1O	?	/	-29%	?	26µM*	?
O=C(C1CCCN(S(=O)(=O)c2cccc3nonc23)C1)N1CCN(c2ccccc2Cl)CC1 (stereo not given)	0%	0	7%	-51*	-22%	-17%
Cc1cccc2nc(-c3ccccc3)nc(N[C@@H](CO)c3ccccc3)c12	?	5	-11%	-63*	?	?
COc1ccc(CNc2ncnc3c2c(-c2ccccc2)cn3-c2ccccc2)cc1	/	/	-3%	/	/	-5%
CC(C)Cn1c(N)c(C(=O)COC(=O)C2CC(=O)N(Cc3ccccc3Cl)C2)c(=O)n(C)c1=O (stereo not given)	?	-1	0%	-61*	-12%	-1%
CCc1sc(C(=O)Nc2ccc3c(c2)OCO3)cc1C	-6%	-3	-3%	-80*	-3%	?
